# Compound activity as filed in PubChem.
# Compounds with a hit are over-represented: about 1.4% of the library has one in this group of screens.
# FBPA Giardia inh – Giardia lamblia aldolase inhibition; purified Giardia FBPA; 290,000 tested, 0.71% active; A8B2U2; Potency, µM (doses to about 59.6 µM), without a hit: top-dose activity, negative = inhibition, most hits filed as inhibitors; note: nearly all actives have a fitted effect of over 55% in size
#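 40 nM FBPA preincubated 10 min at RT with compound (up to 57.5 uM final), then substrate plus GAPDH/TPI/NAD/arsenate coupling and diaphorase/resazurin added. Fluorescence read after 20 min at RT, 525/598 nm.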
# RE007 growth inh – less growth of the S. pombe RE007 Vpr strain; S. pombe RE007 Vpr strain, BacTiter-Glo ATP luminescence, 24 h; Potency, µM (series often up to 92.2 µM), for the others: top-dose activity change, negative = less growth, most hits filed as inhibitors; 360,000 tested, 0.21% active; AID 651644; active = well fitted falling curve with a large enough effect; inconclusive = small, poorly fitted or top-dose-only effect; inactive = no such curve, though single readings can be large or run the other way; note: nearly all actives have a fitted effect of over 50% in size
#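 Fission yeast RE007 carrying one integrated HIV-1 vpr copy, seeded at OD 0.01 in PMG+AL medium with 23 nL pinned compound. Grown 24 h at 30 degrees; viability read by BacTiter-Glo luminescence after 5 min.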
# LmPK inh – blocks Leishmania mexicana pyruvate kinase activity | Q27686 | purified LmPK, Kinase-Glo ATP luminescence, 1 h | Potency, µM (series often up to 57.5 µM), without a hit: at the highest dose activity change, negative = inhibition, usual class: inhibitors | 290,000 tested, 0.37% active | AID 1721
# Target sequence (Q27686 whole entry, looked up): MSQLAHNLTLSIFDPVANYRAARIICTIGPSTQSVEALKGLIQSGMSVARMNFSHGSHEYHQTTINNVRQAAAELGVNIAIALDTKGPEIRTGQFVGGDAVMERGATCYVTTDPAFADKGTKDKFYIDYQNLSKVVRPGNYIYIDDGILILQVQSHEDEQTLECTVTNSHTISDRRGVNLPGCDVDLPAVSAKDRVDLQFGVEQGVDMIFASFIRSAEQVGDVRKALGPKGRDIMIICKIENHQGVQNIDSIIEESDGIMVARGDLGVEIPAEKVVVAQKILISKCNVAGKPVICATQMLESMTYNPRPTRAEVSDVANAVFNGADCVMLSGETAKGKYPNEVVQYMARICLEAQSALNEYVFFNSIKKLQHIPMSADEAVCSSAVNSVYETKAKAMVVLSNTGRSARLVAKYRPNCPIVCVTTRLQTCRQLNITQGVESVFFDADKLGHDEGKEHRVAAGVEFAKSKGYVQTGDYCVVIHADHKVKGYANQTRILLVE
#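 Kinase-Glo luminescence read after 1 h RT reaction of 0.1 nM LmPK with 0.5 mM PEP and 0.1 mM ADP. Activity scaled between uninhibited and enzyme-free controls.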
# AmpC inh detg – inhibitors of E. coli AmpC beta-lactamase with detergent; P00811; AmpC hydrolysis of nitrocefin, absorbance 480 nm, 0.01% Triton; Potency, µM (series often up to 114 µM), inactives show at the highest dose activity change, negative = inhibition, usual class: inhibitors; 370,000 tested, 0.041% active;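 note: 0% = no-compound wells and -100% = no-enzyme wells; nearly all actives have a fitted effect of over 25% in size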
#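 AmpC (5.3 nM in the dispensed reagent) in 20 mM phosphate pH 7.0 with 0.01% (detergent screen) or 0.0001% Triton X-100 was preincubated with compounds for 15 min at room temperature. Nitrocefin was then added from an 800 uM solution, and hydrolysis was followed at 480 nm.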
# TbPYK inhibitor – blocks Trypanosoma brucei pyruvate kinase | 410,000 tested, 0.12% active | Potency, µM (titrated, usually from 76.8 µM), inactives show at the highest dose activity, negative = inhibition, actives largely listed as inhibitors | TbPYK enzyme, Kinase-Glo Plus ATP luminescence, 45 min; note: nearly all actives have a fitted effect of over 50% in size
#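 Activity of T. brucei pyruvate kinase was followed by Kinase-Glo Plus luminescence after the enzyme reacted 45 min at room temperature with 130 uM ADP (final) and substrate. Test compounds were added before ADP at multiple concentrations.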
# AmpC inh no detg – inhibitors of E. coli AmpC beta-lactamase without detergent; P00811; AmpC nitrocefin hydrolysis, absorbance 480 nm, 0.0001% Triton; 330,000 tested, 0.52% active; AID 485341; Potency, µM (highest dose often 57.1 µM), for the others: at the highest dose activity change, negative = inhibition, actives largely listed as inhibitors;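 note: plate controls were no compound for no effect and no enzyme for full effect; nearly all actives have a fitted effect of over 20% in size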
#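 AmpC (5.3 nM in the dispensed reagent) in 20 mM phosphate pH 7.0 with 0.01% (detergent screen) or 0.0001% Triton X-100 was preincubated with compounds for 15 min at room temperature. Nitrocefin was then added from an 800 uM solution, and hydrolysis was followed at 480 nm.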
# * marks the source's active call; other numbers are inactive results; ? = inconclusive; · = no result shown; [ ] = remark or other dose. Unless noted, calls come from the whole dose curve; as a rule, active = well fitted curve in the direction sought with a large enough effect; inconclusive = small, poorly fitted or top-dose-only effect, or another doubt; inactive = no such curve, though single readings can be large; an effect the other way counts as inactive or inconclusive. Unless noted, % is set by controls: 0 for no effect and ±100 for the full control effect; potency is the fitted concentration of half-maximal effect.
SMILES,FBPA Giardia inh,RE007 growth inh,LmPK inh,AmpC inh detg,TbPYK inhibitor,AmpC inh no detg
S=c1[nH]nc(-c2ccc3ccccc3n2)n1-c1ccccc1,6%,·,28µM*,-6%,?,-14%
COc1ccc2c(c1)c1c(c(=O)n(-c3cccc(Cl)c3)c(=O)n1CC(=O)N1CCCC1)n2C,·,·,·,-3%,3%,·
CCc1ccc(CNC(=O)c2ccc(-n3c(C)cc4c3CCC(C)C4)cc2)cc1 (stereo not drawn),·,·,·,1%,-3%,·
Oc1ccc(/C=N/N2CCCCC2)c(O)c1O,2.8µM*,3%,-11%,-4%,?,-16%
COc1ccc(N2CCN(C(=O)C3CCN(S(=O)(=O)c4cnc[nH]4)CC3)CC2)cc1,·,·,·,-3%,-4%,·
Cc1ccccc1-c1nc(CS(=O)(=O)CC(=O)NCc2cccc(Cl)c2)c(C)o1,·,·,·,-13%,4%,·
COc1cccc(-c2ccc(SCc3ccccn3)nn2)c1,-8%,-23%,14µM*,-12%,-6%,-6%
O=c1/c(=C/c2ccccn2)sc2nc3ccccc3n12,-10%,-16%,?,-12%,-8%,-12%
CCOC(=O)C1=C(CS(=O)(=O)c2ccc(C(C)(C)C)cc2)NC(=O)NC1c1cccc(OC)c1 (stereo not drawn),·,·,·,18%,1%,·
CCc1ccc(NC(=O)c2cccc(N3CCCS3(=O)=O)c2)cc1,·,·,·,1%,-3%,·
CCCCCCCCCCCCCCCCCCNC(=O)OC1CCN(C(=O)OC[C@H](COC(=O)N(Cc2cccc[n+]2CC)C(=O)c2ccccc2OC)OC)CC1,·,·,·,·,3%,·
OCC1(CCc2ccccc2)CCN(Cc2ccccc2Cl)CC1,1%,-16%,0%,-9%,-7%,53%
Cn1cccc1/C=N/n1c(-c2ccc(Cl)cc2)n[nH]c1=S,30%,13%,-15%,-10%,?,-33%
Cc1ccc(-c2cc3nc(C)cc(NCc4ccco4)n3n2)cc1,-18%,?,28µM*,?,1%,25%
COc1ccccc1CNC(=O)CC1N=C2c3ccccc3N=C(SCC(=O)Nc3ccc(F)cc3)N2C1=O (stereo not drawn),·,·,·,-4%,-4%,·
O=C(O)c1ccccc1C(=O)Nc1n[nH]c(=S)s1,10µM*,3%,3%,-2%,?,-36%
S=c1[nH]nc(-c2ccc(Cl)cc2Cl)n1Cc1ccccc1,21%,?,?,-12%,-27%,-20%
Nc1ccc(-c2nc3ccc(N)cc3s2)cc1,5%,?,14µM*,-6%,-9%,-24%
Cc1cc(C)c(NC(=O)CSc2nc3c(c(=O)n2C)SC(C)C3)c(C)c1 (stereo not drawn),1%,-8%,0%,-19%,2%,3.2µM*
N#Cc1ccc2sn(-c3ccccc3)c(=O)c2c1,·,7.9µM*,·,·,4µM*,·
COc1ccc(S(=O)(=O)CC(=O)c2cc3cc(Br)ccc3oc2=O)cc1,·,1%,-2%,2%,-12%,28µM*
CCc1nc(-c2ccccc2)c2ccccn12,4.5µM*,11%,14%[11.5 µM],-2%,-7%,-7%
CO[C@@H]1[C@@H]([C@H](C)[C@@H]2O[C@@]3(CC[C@@](C)([C@H]4CC[C@@](C)([C@H]5O[C@H]([C@H]6O[C@](C)(O)[C@H](C)C[C@@H]6C)C[C@H]5O[C@H]5C[C@@H](OC)[C@H](OC)[C@@H](C)O5)O4)O3)C[C@@H](O)[C@@H]2C)O[C@@](O)(CC(=O)O)[C@H](C)[C@H]1OC,·,·,·,·,0%,·
CCCN1CCN(CC(=O)Nc2nc3ccccc3s2)CC1,?,2%,3%,2%,-2%,-6%
O=c1oc2ccccc2cc1-c1nc2c(s1)CCc1ccccc1-2,7.9µM*,-19%,8%,-16%,-16%,?
c1ccc2sc(-c3ccc4c(c3)OCO4)nc2c1,-1%,?,10µM*,?,?,-20%
O=C(c1ccc(-c2nc3ccccc3s2)s1)N1CCOCC1,0%,?,14µM*,-9%,?,24%
COc1ccc(-c2[nH]c(-c3cccc(OC)c3)nc2SCC(=O)NCc2ccco2)cc1,-13%,-6%,3%,-15%,0%,10µM*
